Six1-Eya2 inh: Six1/Eya2 interaction inhibition | Q15475+O00167 | AlphaScreen GST-Six1/His-Eya2 binding, biochemical; active compounds read low | activity change, % (no concentration beside the values) | 360,000 tested, 0.56% active; in the data active = activity change below about -65%; inconclusive = mostly about -30% to -63%
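Six1/Eya2 binding was read as AlphaScreen signal after compounds were pinned into GST-Six1 plus His-tagged Eya2 (5X stock 250/500 nM) in pH 8.0 Tris/NaCl/TCEP buffer, beads added, then incubated 1 h, 37 C, dark.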
CtBP-E1A inh: inhibitors of CtBP/E1A interaction. AlphaScreen GST-E1A/His-CtBP binding, 1536-well; active compounds read low. activity change, % (concentration not given with the values). 340,000 tested, 0.49% active. AID 651724; in the data active = activity change below about -65%; inconclusive = mostly about -30% to -63%
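AlphaScreen with 125 nM GST-E1A and 125 nM His-CtBP (5X stocks) in Tris pH 8.0, 300 mM NaCl, BSA, Tween 20, TCEP. Compounds preincubated 2 h at 37 deg C, then glutathione donor/nickel acceptor beads added for 1 h at 37 deg C in dark.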
JMJD2A Tudor: JMJD2A Tudor domain (human) inhibition | AID 504339 | 390,000 tested, 4.4% active | Potency, µM (top dose mostly 114 µM), usual class: inhibitors | O75164 | AlphaScreen JMJD2A-Tudor / H3K4me3 peptide binding; also: nearly all actives have a fitted effect of over 50% in size
BAZ2B inh: blocks human BAZ2B | Q9UIF8 | AlphaScreen BAZ2B-H3K14Ac peptide displacement | Potency, µM (doses to about 114 µM), usual class: inhibitors | 360,000 tested, 4.4% active | AID 504333; also: nearly all actives have a fitted effect of over 60% in size
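AlphaScreen displacement: compounds (up to 110uM) incubated 30 min at room temperature with a preformed 50 nM BAZ2B/50 nM biotinylated H3K14Ac peptide complex in PBS pH 7.4 with Tween-20. Donor and acceptor beads at 10 ug/mL final added, 20 min light-protected before reading.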
G9a inh: blocks human histone lysine methyltransferase G9a. Q96KQ7. G9a H3K9 monomethylation, AlphaScreen, 2 h. Potency, µM (highest dose often 102 µM), hits mostly inhibitors. 350,000 tested, 8.8% active; also: nearly all actives have a fitted effect of over 75% in size
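Using a bead-based AlphaScreen, monomethylated H3K9 product from 2 h room-temperature reactions (G9a 20 nM, peptide 500 nM, SAM 20 uM) was detected with 0.5 ug/mL rabbit anti-H3K9me1 antibody.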
HP1b binding inh: inhibitors of HP1-beta chromodomain binding to methylated histone tails | P83916 | AlphaScreen HP1-beta / biotin-H3K9me3 peptide binding | Potency, µM (top dose mostly 114 µM), actives largely listed as inhibitors | 390,000 tested, 0.56% active | AID 540317; also: nearly all actives have a fitted effect of over 70% in size
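Compound inhibition of the preformed complex between 50 nM HP1-beta and 50 nM biotinylated H3K9me3 peptide was read by AlphaScreen. Buffer was PBS pH 7.4 with 0.01% Tween-20. Incubations ran 30 min at room temperature, with 10 ug/mL donor/acceptor beads.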
A number is an active result; – = inactive; ? = inconclusive; · = no result given; [ ] = remark or other dose. Compounds with a hit are over-represented: about 10% of the library has one in this group of screens. Unless noted, calls follow the shape of the dose curve; as a rule, active = well fitted inhibition curve with a large enough effect; inconclusive = small, poorly fitted or top-dose-only effect; inactive = no such curve, though single readings can be large or run the other way.

SMILES	Six1-Eya2 inh	CtBP-E1A inh	JMJD2A Tudor	BAZ2B inh	G9a inh	HP1b binding inh
CC(C)c1ccc(NC(=O)CCn2c(=O)c3cccn3c3ccccc32)cc1	·	·	–	–	–	–
Cc1ccc(COc2ccsc2C(=O)NNC(N)=S)cc1	–	–	–	–	–	–
COc1ccc(S(=O)(=O)N2CCC[C@H]2C(=O)N2CCC[C@H]2C(=O)NCc2ccncc2)cc1C	–	–	·	·	·	·
CC1CCCCN1Cc1c(O)ccc2c(=O)c(-c3nc4ccccc4s3)c(N)oc12 (stereo not drawn)	?	?	–	–	–	–
COc1ccc(Nc2c(-c3ccc(C)o3)nc3ccccn23)cc1	·	·	?	·	·	–
Oc1ccccc1C=NNC(=S)NN=Cc1ccccc1O	-81	-95	20µM	·	·	–
CCOc1cc(/C=C2/C(=N)N3C(=NC2=O)SN=C3S(C)(=O)=O)ccc1OS(=O)(=O)c1ccccc1	–	·	?	?	·	–
Cc1cnc(CNC(=O)CC2C(=O)NCCN2Cc2ccccc2C(F)(F)F)cn1 (stereo not drawn)	–	–	–	–	32µM	–
COCC(=O)Nc1nc2n(n1)C(c1ccc(Cl)cc1)CC(c1ccc(OC)cc1)N2 (stereo not drawn)	–	–	?	?	79µM	–
CCOC(=O)C1CCN(Cc2nc3ccc([N+](=O)[O-])cc3c(=O)n2-c2ccc(OC)cc2OC)CC1	–	–	–	–	32µM	–
CC1(c2nnc(Cc3ccccc3)o2)CC(c2ccc([N+](=O)[O-])cc2)=NO1 (stereo not drawn)	–	–	?	?	?	–
Nc1ncnc2c1ncn2[C@@H]1O[C@H](CNC(=O)[C@H](N)Cc2cscn2)[C@@H](O)[C@H]1O	–	–	–	·	·	–
CC(=O)Nc1c(O)cc(Br)c2nonc12	·	·	–	·	·	–
CCOC(=O)C1CCCN(Cc2ccc(OCc3ccccc3)cc2)C1 (stereo not drawn)	–	·	?	–	·	?
COc1ccc(-c2n[nH]c(=S)n2-c2cc(OC)ccc2OC)cc1	–	–	10µM	–	2.82µM	–
CC(=NNC(=O)c1ccncc1)c1cccc(Cl)c1	–	–	–	·	·	–
Cc1cc(=O)oc2cc(OCC(=O)Nc3c(C)n(C)n(-c4ccccc4)c3=O)c(Cl)cc12	–	–	–	79.4µM	–	–
COc1cccc(CN2CCNC(=O)C2CC(=O)NC2CCOCC2)c1OC (stereo not drawn)	–	·	–	–	45µM	–
CN1CCN(C(=O)CCN2C(=O)/C(=C\c3ccc(Cl)cc3)SC2=S)CC1	–	–	–	–	–	–
CC(C)C(C)(C#N)NC(=O)CSc1nc2scc(-c3ccco3)c2c(=O)n1-c1ccccc1 (stereo not drawn)	–	–	–[11.4 µM]	–	45µM	–
Cc1ccc(S(=O)(=O)Nc2cc3c(cc2NCc2ccccc2)n(C)c(=O)n3C)cc1	·	·	?	–	16µM	?
c1ccc2c(c1)nc(-c1ccncc1)n2CCNc1nc(CN2CCCCC2)cs1	–	–	–	–	50µM	–
Cc1ccc(NC(=O)c2c(C)nc3sc(C(=O)Nc4ccc(F)cc4)c(N)c3c2-c2ccccc2Cl)c(C)c1	·	·	–	–	–	–
COc1ccccc1-c1sc2cc3c(cc2c1C#Cc1cncn1C)OCO3	–	·	20µM	·	·	–
Nc1nc(NC(=O)CCC(=O)O)nn1-c1ccccc1	–	–	22.4µM	50.1µM	·	–
SMILES	Six1-Eya2 inh	CtBP-E1A inh	JMJD2A Tudor	BAZ2B inh	G9a inh	HP1b binding inh
CSc1ccc(/C=C/c2nc3ccccc3n2S(=O)(=O)c2ccc(Br)cc2)cc1	·	·	?	·	–	–
Cc1ccc(OCC(=O)Nc2ccc(C(N)=O)cc2)cc1	–	–	–	–	–	–
O=C(CSCC(=O)Nc1ccccc1)N/N=C/c1c(O)ccc2ccccc12	?	-72	–	–	1.6µM	–
CCCc1c(-c2ccc(F)cc2F)ncn1Cc1cccc(-c2ccccc2)c1	–	–	·	·	·	·
O=C(Nc1ncn[nH]1)c1ccc(Cl)c(Cl)c1	–	–	–	–	?	–
Cc1ccc(C(=O)NCCCNc2ccccc2[N+](=O)[O-])cc1	–	–	89.1µM	?	56.2µM	–
COc1cc(-c2nc(-c3ccccc3)c(-c3ccc(Br)cc3)[nH]2)cc(OC)c1O	·	·	45µM	28µM	10µM	?

Assay outcomes from PubChem.
